ELG1 genotox: inducers of genotoxicity in HEK293T ELG1-luciferase cells | HEK293T ELG1-luciferase reporter, luminescence, 16 h | Potency, µM (top dose mostly 46 µM), without a hit: at the top dose activity change, positive = activation, usual class: activators | 1.3% of 330,000 active | AID 504466; also: % of control where 0% means no effect; nearly all actives have a fitted effect of over 60% in size
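DMSO vehicle served as control against compound-treated ELG1-luciferase HEK293T cells; exposure lasted 16 hr at 37 °C and 5% CO2, followed by ONE-Glo luminescence detection after 30 min.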
SMN2 splice up: SMN2 splice variant enhancement | HEK293 SMN2-luciferase splicing reporter, luminescence, 30-36 h | Potency, µM (highest dose often 46.1 µM), inactives show at the highest dose activity change, positive = activation, usual class: activators | 2.8% of 210,000 active; also: % of control where 0% means no effect; nearly all actives have a fitted effect of over 55% in size
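HEK293 cells carry an SMN2 […]–luciferase reporter in which exon 7 inclusion puts luciferase in frame. Cells were plated 10-12 h before compound addition, then incubated 30-36 h at 37C. ONE-Glo luminescence was read; sodium butyrate at 4.5 mM final served as control.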
NPC1 promoter act: activators of NPC1 promoter; Huh7 NPC1 promoter luciferase reporter, 24 h; Potency, µM (titrated, usually from 9.22 µM), for inactives: at the top dose activation, most hits filed as activators; 2.4% of 320,000 active; AID 485313; also: % of control where 0% means no effect; nearly all actives have a fitted effect of over 60% in size
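Huh7 reporter cells (NPC1 promoter driving luciferase) are dosed with compound for 24 h at 37 °C, 5% CO2; luciferase detection reagent is then added and luminescence measured after 10 min at ambient temperature.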
FLuc counter: counter-screen for miR-21 project: firefly luciferase inhibitors or activators; Potency, µM (doses to about 57.5 µM), without a hit: top-dose activity change, negative = inhibition, usual class: inhibitors; P08659; 6.9% of 360,000 active; purified FLuc, Km substrates, luminescence inhibition;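 also: plate controls were vehicle for no effect and reference inhibitor for full effect; nearly all actives have a fitted effect of over 55% in size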
Target sequence (P08659 whole entry, looked up): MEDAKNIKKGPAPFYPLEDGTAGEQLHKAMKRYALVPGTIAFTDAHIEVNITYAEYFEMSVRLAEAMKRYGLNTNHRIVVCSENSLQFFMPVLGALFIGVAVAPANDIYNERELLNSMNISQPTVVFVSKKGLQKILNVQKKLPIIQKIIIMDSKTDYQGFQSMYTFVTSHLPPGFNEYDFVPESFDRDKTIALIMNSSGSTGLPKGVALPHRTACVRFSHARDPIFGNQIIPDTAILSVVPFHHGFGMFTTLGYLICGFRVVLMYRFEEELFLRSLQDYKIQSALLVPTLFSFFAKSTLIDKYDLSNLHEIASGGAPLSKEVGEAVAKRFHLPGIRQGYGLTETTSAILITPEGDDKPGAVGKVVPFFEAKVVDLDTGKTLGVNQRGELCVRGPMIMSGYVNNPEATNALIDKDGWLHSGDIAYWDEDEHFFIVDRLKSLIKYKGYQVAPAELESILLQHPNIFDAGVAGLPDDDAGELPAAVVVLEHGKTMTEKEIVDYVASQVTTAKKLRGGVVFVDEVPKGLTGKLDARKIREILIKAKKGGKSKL
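Biochemical qHTS of compounds, final roughly 60 µM downward over six points, against 10 nM purified firefly luciferase using Km concentrations of substrates (10 uM D-luciferin, 10 uM ATP) in Tris acetate pH 7.5 buffer; luminescence output.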
Rab9 promoter act: activates the Rab9 promoter; 2.8% of 320,000 active; Huh7 Rab9 promoter-luciferase reporter, luminescence, 24 h; Potency, µM (doses to about 9.22 µM), for the others: top-dose activation, negative = inhibition, actives largely listed as activators; also: % of control where 0% means no effect; nearly all actives have a fitted effect of over 60% in size
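Using Huh7 cells stably transfected with Rab9 promoter–luciferase, compounds were incubated 24 h at 37 °C, 5% CO2; luciferase luminescence was read 10 min after reagent addition.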
* marks the source's active call; other numbers are inactive results; ? = inconclusive; / = no result given. Only some compounds are listed: those with a hit (about 7.4% of all), similar ones and a draw of the others. Calls follow the shape of the dose curve; as a rule, active = well fitted curve in the direction sought with a large enough effect; inconclusive = small, poorly fitted or top-dose-only effect, or another doubt; inactive = no such curve, though single readings can be large; an effect the other way counts as inactive or inconclusive. Potency is read from the fitted curve at half-maximal effect.

SMILES | ELG1 genotox | SMN2 splice up | NPC1 promoter act | FLuc counter | Rab9 promoter act
O=C(N/N=C/c1ccc2c(c1)OCO2)c1cccs1 | 7.3µM* | 13µM* | 1.3µM* | 3.4µM* | 1.3µM*
Cc1ccc(N2CC(c3nnc(Cc4ccc(F)cc4)o3)CC2=O)cc1 (configuration not stated) | / | -6% | / | -6% | /
COc1ccccc1NC(=O)COc1ccccc1 | ? | -5% | 14% | ? | -4%
Cc1ccc(NC(=O)CSc2nc3ccccc3c(=O)n2CCCC(=O)NCCCN2CCOCC2)cc1 | 4% | -13% | -4% | -6% | 1%
O=c1sc(Nc2ccccc2)nc2ccccc12 | 1% | / | -2% | -1% | -3%
Cn1c(O)c(C=Nc2ccc(Br)cc2)sc1=O | ? | 2.8µM* | ? | ? | 4.5µM*
Cc1ccnc(NC(=O)c2ccc([N+](=O)[O-])s2)c1 | ? | / | 3.2µM* | 13µM* | 3.5µM*
CCCOc1ccc(-c2csc3nc[nH]c(=O)c23)cc1 | ? | / | 3.2µM* | ? | 1.6µM*
Cc1cccc(Nc2nc3c(S(=O)(=O)c4ccc(Br)cc4)nnn3c3ccsc23)c1C | / | / | / | -4% | /
O=C(c1cc2ccccc2oc1=O)N1CCOCC1 | ? | / | ? | 12µM* | ?
COc1cc(OC)c(NC(=O)c2cccc(F)c2)cc1Cl | -4% | 9% | 1% | -15% | 2%
CCOc1ccc(S(=O)(=O)N/N=C2/CC(c3ccccc3)Oc3ccccc32)cc1 (configuration not stated) | 8% | ? | 2% | 21µM* | 0%
COc1ccccc1N1CCN(C(=O)C2=CC=CN3CCS(=O)(=O)N=C23)CC1 | 4% | / | -2% | 4% | -6%
COc1ccc(NC(=O)C(C)NS(=O)(=O)c2ccccc2)cc1Cl (configuration not stated) | 0% | -9% | -4% | -3% | 0%
O=C(CCN1C(=O)/C(=C/c2ccc(Cl)cc2)SC1=S)Nc1ccc(C(=O)O)cc1 | 0% | / | -5% | 11µM* | 0%
COc1cc(N/N=C(\C)c2ccc(N)cc2)nc(-c2ccccc2)n1 | -5% | 9% | 7% | 15µM* | 28%
Cc1ccc(/C=C/c2nc3ccccc3n2S(=O)(=O)c2ccc(Br)cc2)cc1 | / | / | / | 0.76µM* | /
Cc1ccc(NC(=O)CN(C)S(=O)(=O)c2cccc3nsnc23)c(C)c1 | / | -12% | / | -9% | /
Clc1ccccc1Sc1cnc2ccccc2n1 | 1% | -7% | 4% | ? | 14%
O=c1cc(-c2ccccc2)oc2ccccc12 | 21µM* | ? | ? | ? | ?
c1ccc(C(c2ccccc2)c2nc(-c3cccnc3)no2)cc1 | 2% | / | -7% | 0% | 0%
Cc1cc(NC(=O)c2sccc2C)n(-c2cccc(Cl)c2)n1 | 3% | -3% | 2% | 27µM* | 3%
NC(=O)CC(NC(=O)Cc1ccc(Br)cc1)c1ccc(NCc2ccc(F)cc2)c([N+](=O)[O-])c1 (configuration not stated) | 15% | / | -1% | 0% | -7%
CCCc1nc(SC)ncc1C(=O)N1CCN(c2ccc(Cl)cc2)CC1 | / | / | / | 0% | /
Cn1c(SCC(=O)NCC2CCCO2)ncc(C(=O)Nc2ccccc2)c1=O (configuration not stated) | ? | / | 0% | ? | 2%
SMILES | ELG1 genotox | SMN2 splice up | NPC1 promoter act | FLuc counter | Rab9 promoter act
COc1ccc2c(c1)CCc1c(C(=O)N3CC4(C)CC3CC(C)(C)C4)noc1-2 (configuration not stated) | -7% | -17% | -2% | -2% | -7%
Cc1ccc(/C=C(\C#N)C(=O)Nc2cccc(Cl)c2)o1 | / | ? | / | -14% | /
O=C(Nc1ccnn1C1CCN(Cc2ccc(O)c(Cl)c2)CC1)C1CCCC1 | 0% | / | 0% | 3% | 1%
Nc1c(-c2ccccc2)cnn1-c1cccc(C(F)(F)F)c1 | 14% | 3.5µM* | ? | 17µM* | 3.2µM*
COc1ccc(O)c(-c2cc(-c3ccccc3Cl)[nH]n2)c1 | ? | / | 24% | 11µM* | 24%
Cc1ccc(C(=O)/C=C/Nc2ccccc2C(N)=O)o1 | / | 11µM* | / | 5.4µM* | /
CNc1nc(-c2ccc(Cl)cc2)cs1 | ? | 20% | 2.8µM* | 6.7µM* | 2.8µM*
COc1ccc2c(C)cc(Sc3nnnn3-c3ccccc3)nc2c1 | -4% | -11% | 0% | 1% | -9%
CC(C)(C)c1ccc(OCCSc2nc(-c3cccs3)nc3cc(=O)[nH]n23)cc1 | / | / | / | 15µM* | /
O=c1oc2ccccc2cc1NCc1ccccc1O | ? | 5% | 1% | 15µM* | 17%
CCOC(=O)/C(C#N)=C\c1ccc(OC)c(OC)c1 | 0% | 3% | -10% | -7% | -17%
CCN(CC)C(=O)C1CCCc2c1[nH]c1ccc(Cl)cc21 (configuration not stated) | -5% | 3.5µM* | -5% | 1% | 16%
CC(C#Cc1ccc2c(c1)COc1c3ccccc3nn1-2)OC(C)(C)C (configuration not stated) | 12% | / | ? | 11µM* | ?
Cn1c(=O)c2c(SCc3ccccn3)nc(C3CC3)nc2n(C)c1=O | 16µM* | 29% | 0% | -1% | 13%
CC1CC(C)CN(c2ncnc3c2cnn3-c2ccc(Cl)cc2)C1 (configuration not stated) | ? | -81% | 2µM* | 2.1µM* | 0.71µM*
Cc1ccc(Cn2c(CNS(=O)(=O)c3ccc(C(C)(C)C)cc3)nc3cccnc32)cc1 | / | / | / | -8% | /
Cn1ccnc1SCC(=O)c1cccc(C(F)(F)F)c1 | ? | / | 2.8µM* | 17µM* | 4µM*
Cc1cccc(N/C=C/C(=O)c2cccs2)c1C | 1.8µM* | 2µM* | 29% | 0.34µM* | ?
COc1cc(/C=C2/C(=O)N(c3cccc(Br)c3)N=C2C)cc(OC)c1O | -3% | / | -3% | 17µM* | 0%
C/C(=C\c1ccc2c(c1)OCO2)C1Nc2cccc3cccc(c23)N1 | 4% | / | 7% | ? | 16%
O=C(O)COc1cccc(NC(=O)c2ccccc2)c1 | -1% | 20% | 2% | ? | -1%
O=C(Nc1ccc(Cl)c(Cl)c1)Nc1ccccc1O | ? | / | 4µM* | 6µM* | 4µM*
COc1cccc(C(=O)Nc2cccc(NC(C)=O)c2)c1 | 3% | -1% | -5% | ? | -1%
COc1cccc(C(=O)Nc2cc(NC(=O)c3cccs3)ccc2C)c1 | -14% | / | 4% | 12µM* | 2%

High-throughput results: PubChem, National Center for Advancing Translational Sciences (NCATS)
